Nrf2 inh: Nrf2 pathway inhibition. Potency, µM (series often up to 46 µM), for inactives: at the highest dose activity change, negative = inhibition, actives largely listed as inhibitors. A549 ARE-Fluc reporter, luciferase luminescence, 18-24 h. AID 504444. 2.1% of 360,000 active; also: potency is read from the fitted curve at half-maximal effect; % is scaled to controls: 0 for no effect and ±100 for the full control effect; nearly all actives have a fitted effect of over 60% in size
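Quantitative HTS in A549 cells stably bearing an antioxidant response element-firefly luciferase construct. Inhibition of Nrf2-driven transcription was scored by luminescence after 18-24 h of compound exposure at 37 °C.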
Nrf2 ARE act: activators of Nrf2 (ARE) signaling; AREc32 ARE-luciferase reporter (MCF7-derived line), luminescence, 24 h; Potency, µM (doses to about 46.1 µM), for the others: at the highest dose activation, actives largely listed as activators; 0.31% of 410,000 active; also: potency is read from the fitted curve at half-maximal effect; % of control where 0% means no effect; nearly all actives have a fitted effect of over 65% in size
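Steps: seed AREc32_Fluc cells (1000/well, 5% FBS OPTI-MEM); incubate overnight at 37 deg C; add 23 nL compound; incubate 24 hr; add Steady-Glo; hold 30 min RT; read luminescence.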
A549 tox-1: counter-screen for Nrf2 inhibitors: cytotoxicity in A549 cells | 0.16% of 390,000 active | A549 ARE-Fluc cells, CellTiter-Fluor viability, 18-24 h | Potency, µM (doses to about 46 µM), for the others: at the top dose activity change, negative = cytotoxicity, actives largely listed as inhibitors | AID 504648; also: potency is read from the fitted curve at half-maximal effect; % is scaled to controls: 0 for no effect and ±100 for the full control effect
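Cytotoxicity counterscreen: CellTiter-Fluor fluorescence was measured in A549 ARE_Fluc cells after 18-24 h of compound exposure in a concentration series. The subsequent BugLite luminescent read reports ARE-luciferase activity.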
12-LOX inh: blocks human arachidonate 12S-lipoxygenase | P18054 | purified 12hLO, xylenol orange hydroperoxide absorbance | Potency, µM (titrated, usually from 108 µM), for inactives: at the top dose activity change, negative = inhibition, actives largely listed as inhibitors | 1.1% of 580,000 active | AID 1671190; also: potency is read from the fitted curve at half-maximal effect; % is scaled to controls: 0 for no effect and ±100 for the full control effect
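Purified human 12hLO at 150 nM in 25 mM Hepes, 0.01% Triton X-100, pH 7.0, preincubated 15 min at room temperature with compound. Reaction started with 40 uM arachidonic acid, 30 min at room temperature. Hydroperoxide measured by Fe-xylenol orange, 573/405 nm absorbance ratio.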
LDHA inh: LDHA (human) enzyme inhibition; 0.15% of 480,000 active; purified LDHA, NADH/diaphorase-resazurin fluorescence; active compounds read low; activity change, % (values are at about 110 or 230 µM); in the data active = activity change below about -30%; inconclusive = mostly about -25% to -30%;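 also: plate controls were DMSO wells for no effect and wells without enzyme for full effect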
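Enzyme activity of human lactate dehydrogenase 5 (2 nM; 0.06 mM NADH, 0.2 mM pyruvate, 5 min, RT) is measured via a resazurin/diaphorase fluorescence readout of residual NADH.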
IDH1 R132H inh: inhibitors of human mutant IDH1 R132H; AID 602179; Potency, µM (series often up to 76.6 µM), for the others: at the top dose activity change, negative = inhibition, hits mostly inhibitors; 0.093% of 390,000 active; O75874; IDH1-R132H enzyme, NADPH consumption, diaphorase/resazurin fluorescence; also: potency is read from the fitted curve at half-maximal effect; % is scaled to controls: 0 for no effect and ±100 for the full control effect; nearly all actives have a fitted effect of over 65% in size
Target sequence (O75874 whole entry R132H, stated change not applied): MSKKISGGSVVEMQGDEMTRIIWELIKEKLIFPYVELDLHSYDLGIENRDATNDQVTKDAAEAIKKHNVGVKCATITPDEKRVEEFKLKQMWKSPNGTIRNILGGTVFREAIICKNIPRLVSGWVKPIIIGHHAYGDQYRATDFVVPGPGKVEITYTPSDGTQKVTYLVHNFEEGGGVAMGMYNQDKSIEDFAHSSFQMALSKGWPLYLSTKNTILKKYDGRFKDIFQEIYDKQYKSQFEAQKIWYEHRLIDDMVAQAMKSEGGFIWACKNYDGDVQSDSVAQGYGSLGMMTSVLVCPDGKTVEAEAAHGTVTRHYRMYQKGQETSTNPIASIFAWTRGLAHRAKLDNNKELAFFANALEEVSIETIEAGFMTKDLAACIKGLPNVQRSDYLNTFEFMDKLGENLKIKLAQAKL
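IDH1-R132H (0.5 ug/mL) preincubated 30 min with compound, then NADPH (0.016 mM) and alpha-KG (2 mM) added; 80 min at RT, pH 7.5. Remaining NADPH coupled via diaphorase/resazurin to fluorescence (540/590 nm); concentration-response curves normalized to no-enzyme control.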
FLuc enzyme inh: blocks purified firefly luciferase in Nrf2 counterscreen; Potency, µM (titrated, usually from 57.5 µM), for the others: top-dose activity change, negative = inhibition, most hits filed as inhibitors; 4% of 1,400 active; purified firefly luciferase, luminescence inhibition; shares compounds with Nrf2 inh; also: potency is read from the fitted curve at half-maximal effect; % is scaled to controls: 0 for no effect and ±100 for the full control effect; nearly all actives have a fitted effect of over 65% in size
A549 tox-2: A549 cytotoxicity, Nrf2 inhibitor counterscreen; shares compounds with Nrf2 inh; A549 ARE-Fluc cells, cytotoxicity counterscreen; Potency, µM (titrated, usually from 46.1 µM), inactives show at the top dose activity change, negative = cytotoxicity, actives largely listed as inhibitors; 2% of 1,400 active;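 also: potency is read from the fitted curve at half-maximal effect; cells exposed to compounds for 18 to 24 hours; % is scaled to controls: 0 for no effect and ±100 for the full control effect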
ARE-Fluc inh: confirmation of Nrf2 inhibitors in A549 ARE reporter cells; 74% of 1,400 active; AID 720524; A549 ARE-firefly luciferase reporter, luminescence; shares compounds with Nrf2 inh; Potency, µM (titrated, usually from 46.1 µM), for inactives: top-dose activity change, negative = inhibition, actives largely listed as inhibitors; also: potency is read from the fitted curve at half-maximal effect; % is scaled to controls: 0 for no effect and ±100 for the full control effect; nearly all actives have a fitted effect of over 65% in size
* = called active by the depositor; i = inactive; ? = inconclusive; · = not tested or not shown; [ ] = dose if it differs, or a comment. Sampled rows, rich in hits. Any-hit rate of the full collection: about 2.7%. Unless noted, calls follow the shape of the dose curve; as a rule, active = well fitted curve in the direction sought with a large enough effect; inconclusive = small, poorly fitted or top-dose-only effect, or another doubt; inactive = no such curve, though single readings can be large; an effect the other way counts as inactive or inconclusive.

SMILES	Nrf2 inh	Nrf2 ARE act	A549 tox-1	12-LOX inh	LDHA inh	IDH1 R132H inh	FLuc enzyme inh	A549 tox-2	ARE-Fluc inh
O=C(CC(=O)NCCc1ccccc1)NCCc1ccccc1	?	0%	-8%	0%	0	-2%	·	·	·
Cc1nnsc1C(=O)NC1CCCc2c1cnn2-c1ccc(C(C)(C)C)cc1 (centres undefined)	2.1µM*	-1%	?	0%	3	-4%	?	-13%	·
c1ccc2c(c1)CCN(c1ncnc3c1[nH]c1ccccc13)C2	5.8µM*	2%	-25%	5%	-15	7%	-24%	-10%	5.8µM*
Cc1cc(Cl)ccc1OC(C)C(=O)Nc1ccc(S(=O)(=O)N2CCOCC2)cc1 (centres undefined)	?	2%	0%	156%	0	3%	·	·	·
CCCCc1noc(CSc2nnnn2-c2cc(C)ccc2OC)n1	·	·	·	-1%	0	·	·	·	·
Cc1onc(-c2c(F)cccc2Cl)c1C(=O)Nc1nnc(C(F)(F)F)s1	1.5µM*	5%	?	?	-4	11%	-2%	-9%	0.12µM*
CCCC(=O)NC(c1ccccc1OC)c1ccc2cccnc2c1O (centres undefined)	7.3µM*	5%	?	·	16	2%	1%	-14%	9.2µM*
COc1ccc(NC(C)=O)cc1NC(=O)C1CCCN1C(=O)C12CC3CC(CC(C3)C1)C2 (centres undefined)	·	·	·	?	-4	·	·	·	·
COc1cc(C2CC(=O)Nc3c(-c4cccc(F)c4)nsc32)cc2c1OCO2 (centres undefined)	·	·	·	13%	-1	·	·	·	·
c1ccc(C[n+]2cccc3c4ccccc4ccc32)cc1	?	0%	?	21%	0	12%	0%	-11%	·
COc1ccc2c(c1)/C(=C\c1cccc(/C=C3/C(=O)Nc4ccc(OC)cc43)n1)C(=O)N2	8.2µM*	7%	-29%	3%	1	1%	?	-16%	?
CCCCn1c(=O)[nH]c(=O)c2c1nc(CSc1nnnn1C1CCCC1)n2C	·	·	·	0%	12	·	·	·	·
CCc1cc(C(=O)NC2CCCc3c2cnn3-c2cccc(C)c2C)n(C)n1 (centres undefined)	0.18µM*	1%	?	-1%	-5	-5%	1%	-3%	0.082µM*
COc1cc2ncnc(NCc3cccs3)c2cc1OC	-4%	3%	-7%	18%	2	-2%	·	·	·
CC(=O)Nc1sc2c(c1-c1nc3ccccc3s1)CCN(C(C)C)C2	6.5µM*	-5%	-11%	·	3	20%	0%	-27%	6.5µM*
CC(OC(=O)c1ccc(F)c(S(=O)(=O)N2CCCCC2)c1)C(=O)N1CCc2ccccc21 (centres undefined)	·	·	·	14%	-18	·	·	·	·
O=C(COCc1nc2ccccc2s1)N1CCN(C2CCS(=O)(=O)C2)CC1 (centres undefined)	·	·	·	-3%	2	·	·	·	·
Cc1ccc2c(c1)-c1c(c(C(=O)NCc3ccc(F)cc3)nn1C)CS2	·	·	·	-26%	2	·	·	·	·
Cc1ccc(-c2csc(N/N=C/c3ccco3)n2)cc1	25%	?	-7%	?	0	1%	·	·	·
Cc1ccc(-c2cc3cccc[n+]3cc2-c2ccc(C)cc2)cc1	3.3µM*	3%	-17%	5%	-3	2%	1%	-12%	2.6µM*
CCCCCCc1ccc(C(=O)Cn2cnc3c2c(=O)n(C)c(=O)n3C)cc1	·	·	·	?	2	·	·	·	·
C/C(=N\NC(=O)c1ccc(Cl)c(Cl)c1)c1ccccn1	2.3µM*	0%	?	0%	0	-1%	?	-23%	·
CCOC(=O)c1[nH]c2ccc(Cl)cc2c1NC(=O)/C=C/c1ccc2c(c1)OCO2	5.2µM*	0%	-23%	-12%	-7	-1%	0%	-27%	4.1µM*
COc1ccc(C(=O)N/N=C(\C)c2ccccn2)cc1OC	5.2µM*	?	?	i	0	8%	-16%	-47%	·
CC1CCC2(CC1)NC(=O)N(CC(=O)N(Cc1ccccc1)C(C)(C)C)C2=O (centres undefined)	4%	-1%	8%	-5%	-1	6%	·	·	·
SMILES	Nrf2 inh	Nrf2 ARE act	A549 tox-1	12-LOX inh	LDHA inh	IDH1 R132H inh	FLuc enzyme inh	A549 tox-2	ARE-Fluc inh
Cc1nc2ccc(NS(=O)(=O)c3ccc4c(c3)OCCO4)cc2s1	2.9µM*	3%	-25%	?	1	2%	-2%	-1%	6.5µM*
COc1ccc(C(C)=O)cc1COC(=O)COc1cccc(Br)c1	·	·	·	?	7	·	·	·	·
CCc1ccc2ncc3c(-c4ccc(F)cc4)nn(CC(=O)NC4CCCCC4)c3c2c1	1.6µM*	-1%	0%	6%	-8	-14%	0%	-2%	?
CCN1C(=O)[C@H]2[C@@H](c3ccc(-c4ccc(Cl)c(Cl)c4)c(OC)c3)N[C@@](C)(C(=O)OC)[C@H]2C1=O	-16%	0%	-2%	?	2	5%	·	·	·
CCOc1ccc(/C=C/C(=O)c2cccc(O)c2)cc1	·	·	·	?	10	·	·	·	·
Cc1cc(C(=O)NC2CCCc3c2cnn3-c2ccc(C(C)(C)C)cc2)n[nH]1 (centres undefined)	4.6µM*	4%	13%	25%	-11	-4%	?	-11%	16µM*
CCn1c(CN2CCN(C)CC2)nc2cc(NC(=O)c3ccc([N+](=O)[O-])cc3)ccc21	4%	-1%	-2%	-16%	4	0%	·	·	·
O=C(N/N=C/c1ccc([N+](=O)[O-])s1)c1ccccc1Br	9.2µM*	-3%	?	17%	-10	0%	?	-19%	5.8µM*
Cc1cccc(-c2nnc3n2N=C(c2ccccc2)CS3)c1	?	2%	-3%	0%	-15	8%	·	·	·
CCOC(=O)C(NC(=O)c1ccc(F)c(F)c1)C(=O)OCC	·	·	·	-31%	4	·	·	·	·
Cn1c(=O)c2ccccc2n(CC(=O)Nc2ccc(C(F)(F)F)cc2)c1=O	·	·	·	-13%	4	·	·	·	·
COc1cccc(Cn2c(NCc3ccco3)nc3c2c(=O)n(C)c(=O)n3C)c1	8.2µM*	2%	?	-1%	-6	1%	-1%	-9%	6.5µM*

From PubChem BioAssay
